Bioassay records from PubChem BioAssay.
This is one part of a sample in which hits are shown more often than they occur.
CBX7 inh = CBX7 chromodomain binding inhibitors, primary screen, biochemical, AlphaScreen | Chromobox protein homolog 7 (Homo sapiens), O95931 | AlphaScreen His6-CBX7 / biotin-H3K27me3 peptide binding; stronger effect = lower value | normalised signal (fraction of DMSO) (no concentration beside the values) | 1.1% of 66,000 active | AID 1224903, 2016; in the data active = normalised signal below about 0.5
Target sequence (O95931 whole entry, looked up): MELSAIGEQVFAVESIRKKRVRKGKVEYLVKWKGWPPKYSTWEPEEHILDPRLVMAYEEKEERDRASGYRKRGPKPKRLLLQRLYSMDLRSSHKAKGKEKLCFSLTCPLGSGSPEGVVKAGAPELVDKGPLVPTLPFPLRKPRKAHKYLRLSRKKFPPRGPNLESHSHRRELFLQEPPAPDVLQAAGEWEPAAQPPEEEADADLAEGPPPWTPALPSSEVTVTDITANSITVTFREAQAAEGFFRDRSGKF
Numbers stand for hits; – = inactive; ! = not confirmed by another sample.

SMILES	CBX7 inh
COc1ccc(-c2nc(-c3ccccc3)c(-c3ccc(Sc4ccccc4)cc3)[nH]2)cc1OC	–
O=C(Nc1ccc(N2CCCC2=O)cc1)c1ncn[nH]1	0.0091
COc1ccccc1Nc1nc(-c2ccccc2Cl)nc2ccccc12	–
Cc1ccc(-c2cc3c(n2-c2ccccc2)CC(C)(C)CC3=O)cc1	–
Cc1cccc(Nc2nc3ccccc3nc2-n2nc(C)cc2C)c1	–
COc1ccc(CNC(=O)CC2Oc3ccc(Cl)cc3NC2=O)cc1 (stereo not given)	–
COc1ccc(Br)cc1CNC(=O)CCCc1cn(C)c2ccccc12	0.42
O=C(c1cc(-c2ccncc2)nc2ccccc12)N1CCN(c2ccccn2)CC1	–
Cc1ccc(-n2ncc3c(N4CC(C)OC(C)C4)ncnc32)c(C)c1 (stereo not given)	–
CCC1=Nc2cc(C(=O)NCCCN(C)c3ccccc3)ccc2Sc2ccc(C)cc21	–
Cc1nc2c(-c3ccc(F)cc3)c(C)nn2c(C)c1CCC(=O)NCc1ccccc1	–
Fc1ccc(-c2cc(C(F)(F)F)n3ncnc3n2)cc1	0.474
COc1ccc(-c2cc(C(F)(F)F)n3nc(C(=O)NCCCN4CCOCC4)c(Cl)c3n2)cc1	–
CCCCCn1c(=O)[nH]c2cc(C(=O)NCc3ccc(Cl)cc3)ccc2c1=O	–
CCOC(=O)c1c(NC(=O)c2ccc(C(C)(C)C)cc2)sc2c1CCC(C)C2 (stereo not given)	–
Cc1cccc(NC(=O)C2CCN(S(=O)(=O)c3ccc4c(c3)CCC(=O)N4)CC2)c1	–
O=C1C2C3C=CC(C4CC34)C2C(=O)N1c1ccncc1 (stereo not given)	–
Brc1ccc(Nc2nc(-c3ccc(I)cc3)cs2)cc1	–
CCc1cc(-c2[nH]ncc2-c2ccc3c(c2)OCCO3)c(O)cc1OC	0.381
COc1ccc(Cl)cc1Nc1nc(-c2c(C)nc3sccn23)cs1	–
O=C1c2[nH]nc(-c3ccccc3)c2C(c2ccccc2)N1c1ccccc1 (stereo not given)	–
O=S(=O)(Nc1ccc(Cl)cc1)c1cnc[nH]1	–
COc1ccc(OC)c(CNC(=O)CCc2cn(C)c3ccccc23)c1	–
CCOc1cccc(C(=O)Nc2ccc(Cl)c(-c3nc4ncccc4o3)c2)c1	–
Brc1ccc(-c2csc(Nc3ccc4c(c3)OCO4)n2)cc1	0.35!
SMILES	CBX7 inh
Cc1ccnc(Nc2nc(-c3sc(N)nc3C)cs2)c1	0.404
CCOc1ccccc1NC(=O)Cn1c(=O)n(Cc2ccccc2Cl)c(=O)c2cccnc21	–
CC(=O)c1c(NC(=O)c2ccccc2)sc2c1CCCC2	–
COc1ccc(CN2C(=O)c3cccnc3C2Nc2cc(Cl)ccc2C)cc1 (stereo not given)	–
Cc1ccc(Nc2nc(C)c(C(=O)Nc3ccc(Br)cc3)s2)cc1	–
CC1CCCN(C(=O)C2CCN(S(=O)(=O)c3ccc4c(c3)CCC(=O)N4)CC2)C1 (stereo not given)	–
CC(=O)c1cccc(Nc2nc(-c3cccs3)cs2)c1	–
COc1ccc(OC)c(Nc2cc(C(=O)NC(C)c3ccc4c(c3)OCCO4)c3ccccc3n2)c1 (stereo not given)	–
CCCN(CCC)C(=O)c1c[nH]c2ccc(S(=O)(=O)Nc3ccccc3CC)cc2c1=O	–
Cc1c(NC(=O)c2cc3ccccc3o2)cccc1-c1nc2cc(Cl)ccc2o1	–
COc1ccc(-c2csc(Nc3cccc(O)c3)n2)cc1OC	–
Nc1c(C(=O)NCCCN2CCOCC2)nnn1Cc1ccc(Cl)cc1	–
Cc1ccc(CCNC(=O)c2nc(-c3ccccc3C)oc2C)cc1	–
COc1ccc(-c2nnc(NC(=O)c3ccc(S(=O)(=O)N4CCCC4)cc3)o2)cc1	–
O=S(=O)(c1ccc(Cl)cc1)N(CCCN1CCOCC1)Cc1cccs1	0.49
O=C(O)c1c[nH]c2ccc(S(=O)(=O)N3CCCCC3c3cccnc3)cc2c1=O (stereo not given)	0.4
Oc1cccc(Nc2nc(-c3ccccn3)cs2)c1	0.19
COc1ccc(Nc2nnc(-c3ccc(C)c(S(N)(=O)=O)c3)c3ccccc23)cc1C(N)=O	–
CC1CCCCN1CCNC(=O)c1cc(=O)[nH]c2ccc(S(=O)(=O)N3CCCCC3)cc12 (stereo not given)	–
CN(CC(=O)NCCc1ccc(Cl)cc1)S(=O)(=O)c1ccc2c(c1)CCC(=O)N2	–
Brc1ccc(Nc2nc(-c3ccccc3)c3cc(Br)ccc3n2)cc1	–
Cc1ccccc1CN1C(=O)CSc2ccc(C(=O)NCCC3=CCCCC3)cc21	–
CCN(CC)CCCNC(=O)c1ccc2c(c1)N(Cc1ccc(Cl)cc1)C(=O)c1ccccc1S2=O (stereo not given)	–
COCc1nnc(NC(=O)c2ccc(S(=O)(=O)N3CCCC3)cc2)o1	–
CCc1ccc(-c2nc3cc(NC(=O)c4ccc(Cl)cc4Cl)ccc3o2)cc1	–
CCC(=O)Nc1nnc(COc2ccc(C(C)(C)C)cc2)s1	–
COc1ccc(CCNc2oc(COc3ccc(Cl)cc3)nc2C#N)cc1	–
